Experimental data reported in PubChem BioAssay (EPA / NIEHS).
Several values for one entry are separate records, joined by “and”; a condition that tells them apart may be missing. Equal entries are not always repeated. Results filed as inconclusive are left out. Some structures have more than one record in an assay (separate samples or runs), and their calls can disagree. Activity calls are given as the source filed them. How the source made its calls: active means hit-call score of the fitted dose curve at least 0.9, where 1 is the maximum; inconclusive means response in the unintended direction; inactive means score below 0.9.

What was measured:
[1] = target: Estrogen receptor (Homo sapiens) (UniProt P03372); experiment: OT_ER_ERaERa_0480: Odyssey Thera (OT) 8-hour HEK293T Protein-Complementation Assay for Estrogen Receptor-alpha/-alpha Homodimer (AID 2283351);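 further: rise in fluorescence from reassembled reporter fragments on ERα LBD homodimer in nucleus or whole cell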
Sequence of Estrogen receptor (Homo sapiens) (P03372 whole entry, looked up, the tested form may be a part): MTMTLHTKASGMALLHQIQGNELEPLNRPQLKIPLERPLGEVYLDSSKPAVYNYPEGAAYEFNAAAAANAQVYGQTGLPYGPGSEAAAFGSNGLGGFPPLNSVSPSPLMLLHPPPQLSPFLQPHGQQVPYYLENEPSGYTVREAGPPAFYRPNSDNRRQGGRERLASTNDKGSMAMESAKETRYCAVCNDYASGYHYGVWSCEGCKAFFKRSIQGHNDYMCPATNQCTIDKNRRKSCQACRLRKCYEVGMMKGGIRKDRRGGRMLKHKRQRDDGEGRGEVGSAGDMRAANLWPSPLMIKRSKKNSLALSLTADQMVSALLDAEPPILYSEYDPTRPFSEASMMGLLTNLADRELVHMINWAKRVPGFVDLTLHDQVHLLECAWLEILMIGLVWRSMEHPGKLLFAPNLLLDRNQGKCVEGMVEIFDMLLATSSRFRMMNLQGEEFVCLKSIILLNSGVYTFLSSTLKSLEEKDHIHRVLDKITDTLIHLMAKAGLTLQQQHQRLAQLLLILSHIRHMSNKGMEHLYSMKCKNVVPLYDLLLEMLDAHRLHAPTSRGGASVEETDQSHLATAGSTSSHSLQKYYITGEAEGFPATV
Procedure, shortened: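 HEK293T, stable ERα LBD (aa 310-547) PCA homodimer; 8 h compound exposure; fluorescence intensity, laser scanning cytometer; positive fitting direction, DMSO baseline.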

[2] = target: T1, Estrogen receptor (Homo sapiens) + Estrogen receptor beta (Homo sapiens) (UniProt P03372+Q92731); experiment: OT_ER_ERaERb_0480: Odyssey Thera (OT) 8-hour HEK293T Protein-Complementation Assay for Estrogen Receptor-alpha/-beta Heterodimer (AID 2283352)
T1 sequence (P03372 whole entry, looked up): as the sequence (P03372 whole entry, looked up, the tested form may be a part) above
T1 sequence (Q92731 whole entry, looked up): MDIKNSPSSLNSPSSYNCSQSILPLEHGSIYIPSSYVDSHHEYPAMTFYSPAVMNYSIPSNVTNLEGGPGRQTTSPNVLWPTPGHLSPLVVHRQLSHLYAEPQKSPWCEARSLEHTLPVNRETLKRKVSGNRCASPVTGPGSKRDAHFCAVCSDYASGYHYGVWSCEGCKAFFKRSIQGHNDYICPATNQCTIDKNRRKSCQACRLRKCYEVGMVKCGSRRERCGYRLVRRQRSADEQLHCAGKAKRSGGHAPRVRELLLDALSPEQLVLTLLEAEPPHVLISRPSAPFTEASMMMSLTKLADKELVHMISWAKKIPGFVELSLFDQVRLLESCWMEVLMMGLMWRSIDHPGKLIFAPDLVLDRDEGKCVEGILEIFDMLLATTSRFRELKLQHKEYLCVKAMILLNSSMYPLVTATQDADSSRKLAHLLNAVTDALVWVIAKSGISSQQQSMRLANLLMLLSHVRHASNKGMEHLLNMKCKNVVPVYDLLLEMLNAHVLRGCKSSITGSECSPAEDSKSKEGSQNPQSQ
Procedure, shortened: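 Compound added to HEK293T cells carrying split-reporter-tagged ER-alpha and ER-beta LBDs, incubated 8 hours, then imaged by laser scanning cytometer. Signal rise in nucleus, or nucleus and cytoplasm, over vehicle was fitted in the positive direction.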

[3] = target: T1, Estrogen receptor (Homo sapiens) + Estrogen receptor beta (Homo sapiens); experiment: OT_ER_ERaERb_1440: Odyssey Thera (OT) 24-hour HEK293T Protein-Complementation Assay for Estrogen Receptor-alpha/-beta Homodimer (AID 2283356);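 further: heteromer of ER alpha and ER beta binding domains; hits raise reporter fluorescence and both agonists and antagonists give an increase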
Procedure, shortened: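 Stable HEK293T PCA line, ERα LBD 310-547 + ERβ LBD 263-489 fused to reporter fragments; 24 h treatment; fluorescence read by laser scanning cytometry; positive fitting direction relative to DMSO.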

[4] = target: Estrogen receptor beta (Homo sapiens) (UniProt Q92731); experiment: OT_ER_ERbERb_0480: Odyssey Thera (OT) 8-hour HEK293T Protein-Complementation Assay for Estrogen Receptor-beta/-beta Homodimer (AID 2283357);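 further: active means signal gain over DMSO baseline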
Sequence of Estrogen receptor beta (Homo sapiens) (Q92731 whole entry, looked up, the tested form may be a part): as the sequence (Q92731 whole entry, looked up) above
Procedure, shortened: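 Fluorescence intensity, nuclear for agonists and nuclear plus cytoplasmic for antagonists, was quantified by laser scanning cytometry versus vehicle after 8 h treatment. The cells were HEK293T stably carrying ER beta LBD fragment-complementation partners.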

[5] = target: human Peroxisome Proliferator-activated Receptor alpha (PPARa), PPARA (gene 5465) (UniProt Q07869); experiment: NVS_NR_hPPARa: NovaScreen (NVS) Nuclear Receptor Binding Assay for human Peroxisome Proliferator-activated Receptor alpha (PPARa) (AID 2283359);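 further: activity means loss of TR-FRET signal versus DMSO baseline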
Sequence of human Peroxisome Proliferator-activated Receptor alpha (PPARa), PPARA (gene 5465) (Q07869 whole entry, looked up): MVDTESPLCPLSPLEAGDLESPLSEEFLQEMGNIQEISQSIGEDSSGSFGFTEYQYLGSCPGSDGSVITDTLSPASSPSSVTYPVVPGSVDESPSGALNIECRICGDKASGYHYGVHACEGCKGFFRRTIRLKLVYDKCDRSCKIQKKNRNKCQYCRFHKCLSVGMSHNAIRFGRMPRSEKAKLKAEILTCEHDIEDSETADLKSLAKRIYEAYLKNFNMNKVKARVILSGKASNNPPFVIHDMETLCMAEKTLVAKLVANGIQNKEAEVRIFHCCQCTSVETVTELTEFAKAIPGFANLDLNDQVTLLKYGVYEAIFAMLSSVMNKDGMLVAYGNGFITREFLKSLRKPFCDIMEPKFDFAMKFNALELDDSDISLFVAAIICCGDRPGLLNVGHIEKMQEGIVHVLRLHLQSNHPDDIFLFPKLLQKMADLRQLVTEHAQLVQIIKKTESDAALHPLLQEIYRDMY
Procedure, shortened: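 Cell-free TR-FRET binding assay with extracted PPARα protein, read 1 h after dosing. Primary screen in duplicate at 25 uM, with actives retested in concentration series. Loss of signal versus DMSO.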

[6] = target: guinea pig Sigma Receptor, Non-selective Binding, SIGMAR1 (gene 100135589) (UniProt Q60492); experiment: NVS_OR_gSIGMA_NonSelective: NovaScreen (NVS) Nuclear Receptor Binding Assay for guinea pig Sigma Receptor, Non-selective Binding (AID 2283367)
Sequence of guinea pig Sigma Receptor, Non-selective Binding, SIGMAR1 (gene 100135589) (Q60492 whole entry, looked up): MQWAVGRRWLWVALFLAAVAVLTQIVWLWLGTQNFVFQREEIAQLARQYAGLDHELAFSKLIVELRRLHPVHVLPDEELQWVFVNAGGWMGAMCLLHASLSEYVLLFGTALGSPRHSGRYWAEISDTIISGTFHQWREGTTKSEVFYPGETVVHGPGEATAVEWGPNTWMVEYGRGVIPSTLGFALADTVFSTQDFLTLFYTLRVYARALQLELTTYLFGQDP
Procedure, shortened: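 Radioligand displacement on guinea pig brain membranes, read by filter-based scintillation counting 1 h after dosing. Loss of signal versus DMSO; initial duplicate single-point screen at 25 uM, actives followed in concentration series.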

[7] = target: Androgen Receptor/SRC-1 Co-activator, AR (gene 367) (UniProt P10275); experiment: OT_AR_ARSRC1_0960: Odyssey Thera (OT) 16-hour HEK293T Protein-Complementation Assay for Androgen Receptor/SRC-1 Co-activator (AID 2283353);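 further: actives raise the signal above DMSO so potency reflects increased AR and SRC-1 complex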
Procedure, shortened: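 Split-Venus PCA, AR/SRC-1 fusions, stable HEK293T; 16 h compound exposure; imaged at 488 and 635 nm; N/C ratio (488 nm channel), min 400 cells/image; positive-direction fit, DMSO baseline.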

[8] = target: Androgen Receptor/SRC-1 Co-activator, AR (gene 367) (UniProt P10275); experiment: OT_AR_ARSRC1_0480: Odyssey Thera (OT) 8-hour HEK293T Protein-Complementation Assay for Androgen Receptor/SRC-1 Co-activator (AID 2283354);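 further: hits raise the complementation signal above DMSO so AC50 marks enhancers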
Procedure, shortened: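 HEK293T cells stably expressing AR and SRC-1 fused to Venus YFP fragments, imaged 8 h after dosing. Complementation fluorescence scored as nuclear/cytoplasmic ratio at 488 nm in at least 400 cells per image; gain fitted versus DMSO.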

[9] = target: rat Mineralocorticoid Receptor (MR), Nr3c2 (gene 25672) (UniProt P22199); experiment: NVS_NR_rMR: NovaScreen (NVS) Nuclear Receptor Binding Assay for rat Mineralocorticoid Receptor (MR) (AID 2283355)
Procedure, shortened: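 Cell-free radioligand binding to mineralocorticoid receptor from adrenalectomized rat brain supernatant, scintillation counting after 24 h. Primary screen in duplicate at 25 uM; actives retested in concentration series. Loss of specific binding versus DMSO.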

[10] = target: Retinoic acid receptor alpha (Homo sapiens) (UniProt P10276); experiment: NVS_NR_hRAR_Antagonist: NovaScreen (NVS) Nuclear Receptor Binding Assay for human Retinoic Acid Alpha Receptor Antagonism (RAR) (AID 2283358)
Procedure, shortened: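 Cell-free TR-FRET binding assay with extracted human RARalpha in antagonist mode, read 2 h after dosing. Loss of signal was fitted relative to DMSO; the primary screen used 25 uM in duplicate, with concentration series on follow-up.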

[11] = target: Peroxisome proliferator-activated receptor gamma (Homo sapiens) (UniProt P37231); experiment: NVS_NR_hPPARg: NovaScreen (NVS) Nuclear Receptor Binding Assay for human Peroxisome Proliferator-activated Receptor gamma (PPARg) (AID 2283370)
Sequence of Peroxisome proliferator-activated receptor gamma (Homo sapiens) (P37231 whole entry, looked up): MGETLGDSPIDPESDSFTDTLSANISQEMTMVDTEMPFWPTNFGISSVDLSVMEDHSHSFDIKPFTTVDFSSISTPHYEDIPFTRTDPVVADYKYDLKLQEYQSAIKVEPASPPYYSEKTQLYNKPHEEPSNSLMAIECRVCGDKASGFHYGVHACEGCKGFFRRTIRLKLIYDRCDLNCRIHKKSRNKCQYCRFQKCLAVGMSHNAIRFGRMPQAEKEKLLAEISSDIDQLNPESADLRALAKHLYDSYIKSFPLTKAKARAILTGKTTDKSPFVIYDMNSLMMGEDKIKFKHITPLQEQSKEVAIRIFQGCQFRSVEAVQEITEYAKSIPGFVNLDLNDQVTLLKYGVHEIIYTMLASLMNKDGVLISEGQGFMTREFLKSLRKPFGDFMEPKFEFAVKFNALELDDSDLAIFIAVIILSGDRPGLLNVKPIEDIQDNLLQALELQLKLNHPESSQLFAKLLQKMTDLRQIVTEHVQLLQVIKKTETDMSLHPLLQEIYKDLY
Procedure, shortened: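 Chemicals were tested first in duplicate at 25 uM, then in concentration series if active. Binding to cell-free PPARg protein was measured by fluorescence polarization after 2 h, with loss of signal scored against DMSO.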

[12] = target: Bile acid receptor (Homo sapiens) (UniProt Q96RI1); experiment: NVS_NR_hFXR_Antagonist: NovaScreen (NVS) Nuclear Receptor Binding Assay for human Farnesoid X Receptor Antagonism (FXR) (AID 2283350)
Sequence of Bile acid receptor (Homo sapiens) (Q96RI1 whole entry, looked up): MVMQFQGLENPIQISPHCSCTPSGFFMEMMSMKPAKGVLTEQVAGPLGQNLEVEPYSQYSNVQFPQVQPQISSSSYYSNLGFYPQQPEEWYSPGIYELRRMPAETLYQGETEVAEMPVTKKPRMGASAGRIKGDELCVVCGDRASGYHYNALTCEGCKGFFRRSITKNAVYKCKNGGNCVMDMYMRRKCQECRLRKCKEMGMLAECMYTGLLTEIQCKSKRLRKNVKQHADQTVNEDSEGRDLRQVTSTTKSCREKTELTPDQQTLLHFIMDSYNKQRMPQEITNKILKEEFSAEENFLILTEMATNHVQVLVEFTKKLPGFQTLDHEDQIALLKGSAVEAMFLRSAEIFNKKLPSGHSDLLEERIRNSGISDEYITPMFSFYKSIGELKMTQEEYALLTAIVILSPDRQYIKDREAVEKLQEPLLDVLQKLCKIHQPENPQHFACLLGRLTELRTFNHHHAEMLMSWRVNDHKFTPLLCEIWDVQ
Procedure, shortened: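 Cell-free TR-FRET ligand-binding read-out on human FXR (NR1H4) in antagonist mode, measured 1 h after dosing. Primary screen in duplicate at 25 uM, actives retested in concentration series; signal loss scored versus DMSO.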

[13] = target: Nuclear receptor subfamily 1 group I member 2 (Homo sapiens) (UniProt O75469); experiment: NVS_NR_hPXR: NovaScreen (NVS) Nuclear Receptor Binding Assay for human Pregnane X Receptor (PXR) (AID 2283365);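 further: a drop in FRET signal versus DMSO baseline means the compound binds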
Sequence of Nuclear receptor subfamily 1 group I member 2 (Homo sapiens) (O75469 whole entry, looked up): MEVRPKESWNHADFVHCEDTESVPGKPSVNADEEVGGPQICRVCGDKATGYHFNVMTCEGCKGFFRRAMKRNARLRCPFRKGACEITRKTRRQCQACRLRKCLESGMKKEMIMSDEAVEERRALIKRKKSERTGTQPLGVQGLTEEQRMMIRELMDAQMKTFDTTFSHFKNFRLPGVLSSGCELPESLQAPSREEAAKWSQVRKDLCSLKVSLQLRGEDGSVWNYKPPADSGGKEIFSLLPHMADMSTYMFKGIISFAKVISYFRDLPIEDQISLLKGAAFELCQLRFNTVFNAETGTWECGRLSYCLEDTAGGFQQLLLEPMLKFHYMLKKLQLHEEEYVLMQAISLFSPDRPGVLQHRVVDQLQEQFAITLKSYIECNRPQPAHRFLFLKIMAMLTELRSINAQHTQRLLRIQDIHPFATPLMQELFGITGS
Procedure, shortened: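 Human PXR protein, cell-free; compound added, incubated 2 h, TR-FRET read. Signal decrease vs DMSO = binding. Screened 25 uM duplicate, actives re-run as dilution series.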

[14] = target: Glucocorticoid receptor (Homo sapiens) (UniProt P04150); experiment: NVS_NR_hGR: NovaScreen (NVS) Nuclear Receptor Binding Assay for human Glucocorticoid Receptor (GR) (AID 2283363);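 on AC50: activity is loss of specific radioligand binding signal relative to DMSO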
Procedure, shortened: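 Cell-free radioligand displacement assay on extracted human GR, read 16 h after dosing by filter-based scintillation counting. Screened in duplicate at 25 uM, then concentration series for actives; loss of signal versus DMSO baseline.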

[15] = target: PGR (gene 5241) (UniProt P06401); experiment: NVS_NR_hPR: NovaScreen (NVS) Nuclear Receptor Binding Assay for human Progestron Receptor (PR) (AID 2283360);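 further: active means loss of bound radioligand signal versus DMSO baseline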
Procedure, shortened: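 Cell-free radioligand binding using receptor protein extracted from T47D cells, read by scintillation counting 18 hours after dosing. Loss of signal relative to DMSO baseline indicates displacement; primary screen single concentration 25 uM in duplicate, actives followed in concentration series.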

[16] = test system: guinea pig Dopamine Transporter (DAT), gene 100714898; experiment: NVS_TR_gDAT: NovaScreen (NVS) Transporter Assay for guinea pig Dopamine Transporter (DAT) (AID 2283369);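 further: active compounds lower bound radioligand signal relative to DMSO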
Procedure, shortened: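 Scintillation counts of filter-retained radioligand report binding to guinea pig striatal membranes after 2 h. Activity scored as signal loss relative to DMSO, first at 25 uM in duplicate, then in concentration series to 50 uM.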

[17] = target: Retinoic acid receptor alpha (Homo sapiens) (UniProt P10276); experiment: NVS_NR_hRARa_Agonist: NovaScreen (NVS) Nuclear Receptor Binding Assay for human Retinoic Acid Alpha Receptor Agonism (RAR) (AID 2283361)
Procedure, shortened: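 Cell-free TR-FRET binding readout with extracted receptor protein, read 2 hours after dosing; gain-of-signal fitted relative to DMSO. Screened in duplicate at 25 uM, actives then run in concentration-response.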

[18] = target: human Thyroid Receptor Alpha (TRa), THRA (gene 7067) (UniProt P10827); experiment: NVS_NR_hTRa_Antagonist: NovaScreen (NVS) Nuclear Receptor Binding Assay for human Thyroid Receptor Alpha Antagonism (TRa) (AID 2283362);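 further: activity is loss of signal relative to DMSO baseline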
Sequence of human Thyroid Receptor Alpha (TRa), THRA (gene 7067) (P10827 whole entry, looked up): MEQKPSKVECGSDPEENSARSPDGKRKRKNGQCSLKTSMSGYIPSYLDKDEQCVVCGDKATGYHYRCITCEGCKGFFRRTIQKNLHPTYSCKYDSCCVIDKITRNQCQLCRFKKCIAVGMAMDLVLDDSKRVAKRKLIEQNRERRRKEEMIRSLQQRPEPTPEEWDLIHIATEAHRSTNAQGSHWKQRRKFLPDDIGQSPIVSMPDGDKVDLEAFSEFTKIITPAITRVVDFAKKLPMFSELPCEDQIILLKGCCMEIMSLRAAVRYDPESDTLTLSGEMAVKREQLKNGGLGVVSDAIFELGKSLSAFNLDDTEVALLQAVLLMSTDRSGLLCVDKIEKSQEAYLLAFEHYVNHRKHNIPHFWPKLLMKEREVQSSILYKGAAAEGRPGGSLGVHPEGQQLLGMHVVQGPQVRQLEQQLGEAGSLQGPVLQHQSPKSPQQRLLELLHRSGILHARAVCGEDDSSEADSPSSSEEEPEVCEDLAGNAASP
Procedure, shortened: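 Extracted protein, cell-free; 1 h incubation after dosing; AlphaLISA chemiluminescence binding readout. DMSO = baseline/neg ctrl; signal loss = activity. Primary: duplicate, 25 uM; secondary: conc. series on actives.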

[19] = target: rat Androgen Receptor (AR), Ar (gene 24208) (UniProt P15207); experiment: NVS_NR_rAR: NovaScreen (NVS) Nuclear Receptor Binding Assay for rat Androgen Receptor (AR) (AID 2283366)
Sequence of rat Androgen Receptor (AR), Ar (gene 24208) (P15207 whole entry, looked up): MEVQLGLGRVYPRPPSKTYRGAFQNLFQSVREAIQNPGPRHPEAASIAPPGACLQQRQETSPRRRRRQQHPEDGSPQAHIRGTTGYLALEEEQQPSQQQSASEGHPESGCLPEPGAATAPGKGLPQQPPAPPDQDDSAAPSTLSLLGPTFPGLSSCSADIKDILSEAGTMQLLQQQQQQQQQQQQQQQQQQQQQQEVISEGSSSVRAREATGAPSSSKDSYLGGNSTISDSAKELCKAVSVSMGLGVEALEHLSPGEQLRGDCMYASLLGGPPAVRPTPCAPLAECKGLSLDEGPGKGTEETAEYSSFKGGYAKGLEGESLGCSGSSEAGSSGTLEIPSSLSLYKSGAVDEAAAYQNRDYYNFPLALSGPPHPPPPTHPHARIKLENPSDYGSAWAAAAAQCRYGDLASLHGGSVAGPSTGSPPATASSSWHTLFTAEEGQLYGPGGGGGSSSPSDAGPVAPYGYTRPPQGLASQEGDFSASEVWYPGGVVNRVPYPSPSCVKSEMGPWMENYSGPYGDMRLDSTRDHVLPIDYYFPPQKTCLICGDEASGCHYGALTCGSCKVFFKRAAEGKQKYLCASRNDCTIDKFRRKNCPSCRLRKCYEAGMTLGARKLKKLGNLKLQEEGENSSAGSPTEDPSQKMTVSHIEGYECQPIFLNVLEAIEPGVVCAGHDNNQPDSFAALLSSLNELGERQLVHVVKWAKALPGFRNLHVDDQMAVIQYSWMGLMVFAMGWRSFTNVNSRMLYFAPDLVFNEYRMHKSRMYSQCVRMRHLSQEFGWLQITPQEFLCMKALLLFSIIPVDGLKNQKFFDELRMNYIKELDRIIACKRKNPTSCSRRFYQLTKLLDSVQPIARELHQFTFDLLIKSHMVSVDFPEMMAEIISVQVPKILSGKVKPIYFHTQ
Procedure, shortened: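 Cell-free radioligand binding on extracts of prostate from testosterone-pretreated rats, read by filter-based scintillation counting 18 h after dosing. Loss of bound signal fitted positively versus DMSO; primary screen in duplicate at 25 uM, actives followed up in concentration series.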

Measured: AC50

OCC(CO)n1cnc(-c2ccc(F)cc2)c1-c1ccnc(Oc2ccccc2)n1
inactive: [1] | [2] | [3] | [4]

NC(=Nc1ccccc1)Nc1ccccc1
active: [6] 0.646 µM
inactive: [1] | [2] | [3] | [4] | [5]

Cc1ccc(C(C)(C)C)c(O)c1
inactive: [1] | [2]
active: [3] 33.9 µM | [4] 13.2 µM

CCCCCCCCCC[N+](C)(C)[O-]
active: [6] 3.09 µM
inactive: [1] | [2] | [7] | [8] | [3] | [4]

O=C(O)CC(O)(CC(=O)O)C(=O)O
inactive: [1] | [2] | [9] | [3] | [4] | [10] | [11]

CS(=O)(=O)c1ccc([C@@H](C[C@H]2CCC(=O)C2)C(=O)Nc2cnccn2)cc1Cl
inactive: [1] | [2] | [3] | [4]

CCC(C)N(C)C(=O)c1cc2ccccc2c(-c2ccccc2Cl)n1 (stereo not drawn)
inactive: [1] | [2] | [8] | [3] | [4] | [5]
active: [7] 26 µM | [6] 6.44 µM | [11] 5.15 µM

CC(C)OC(=O)C(C)(C)Oc1ccc(C(=O)c2ccc(Cl)cc2)cc1
active: [7] 34.4 µM | [13] 41.2 µM
inactive: [12] | [1] | [2] | [8] | [3] | [4]

CCCCc1nc2cccnc2n1Cc1ccc(-c2ccccc2-c2nnn[nH]2)cc1
inactive: [12] | [1] | [3] | [4] | [14]
active: [11] 4.96 µM

NC1CCCCC1
inactive: [1] | [2] | [3] | [4] | [11]

CSc1ccc(Oc2ccc(S(N)(=O)=O)cc2CN(C)C)cc1C
inactive: [1] | [2] | [3] | [5] | [15] | [13]
active: [7] 80.7 µM | [8] 77 µM | [6] 12.8 µM | [16] 7.61 µM

CN(C)C(=O)NC1(c2ccccc2)CCN(CCC[C@]2(c3ccc(Cl)c(Cl)c3)CCCN(C(=O)c3ccccc3)C2)CC1
inactive: [1] | [2] | [4]
active: [3] 2.97 µM | [16] 0.596 µM

COc1ccc(OC(F)(F)F)cc1CN[C@H]1CCCN[C@H]1c1ccccc1
active: [12] 40.2 µM | [13] 7.41 µM | [6] 15.8 µM | [16] 11.9 µM
inactive: [2] | [3] | [5]

CC(C)c1cccc(C(C)C)c1
inactive: [1]

O=C(O)CN(CC(=O)O)CC(=O)O
inactive: [1]

CN(C)CCCN1c2ccccc2Sc2ccc(Cl)cc21
inactive: [12]
active: [6] 2.11 µM | [16] 8.84 µM

Oc1ccc(O)cc1
inactive: [1] | [2] | [3] | [4] | [5] | [11]

CCN(CC)CCOc1ccc(C(=C(Cl)c2ccccc2)c2ccccc2)cc1
inactive: [17]
active: [12] 13.5 µM | [4] 21.5 nM and 118 nM and 9.83 nM | [10] 16.1 µM and 11 µM and 12.5 µM | [17] 25.9 µM and 21 µM | [18] 14.9 µM and 12.2 µM and 16.3 µM | [13] 3.15 µM and 3.46 µM and 3.72 µM | [19] 2.68 µM [middle of 4 runs] | [6] 2.13 µM | [16] 3.83 µM

O=Cc1ccccc1C=O
active: [7] 75.3 µM | [8] 66.1 µM | [14] 6.78 µM
inactive: [1] | [3] | [4] | [15]

COc1ccc(C(=O)Nc2nc3ccccc3c(NCc3ccccc3)c2C#N)cc1
inactive: [1] | [2] | [3] | [4] | [5] | [13]

CC1(C)C(=O)NC(=O)N1CO
inactive: [1] | [2] | [3]

Nc1nc(=S)c2[nH]cnc2[nH]1
inactive: [1] | [2] | [7] | [8] | [3] | [4]

O=C1CCCCC1
inactive: [1] | [2] | [7] | [8] | [3] | [4]

CN(C)C(=O)NC1(c2ccccc2)CCN(CC[C@@]2(c3ccc(F)c(F)c3)CN(C(=O)c3ccccc3)CCO2)CC1
inactive: [12] | [13] | [11]

CCc1nc(N)nc(N)c1-c1ccc(Cl)cc1
inactive: [1] | [2] | [3] | [4] | [15] | [11]
active: [6] 2.45 µM | [16] 1.18 µM

c1ccc2occc2c1
inactive: [1]
